A word on the inhibition: it is the drop in the measured response relative to a control, in per cent. A lower inhibition goes with a response near the control.

This passage reports inhibition results from ChEMBL document CHEMBL1961873, “Compounds: GSK PKIS; Assays: Nanosyn kinase panel” (2012).

Assay [1] deals with T1, Serine/threonine-protein kinase D2 (Homo sapiens) (UniProt Q9BZL6).
T1 sequence (whole entry): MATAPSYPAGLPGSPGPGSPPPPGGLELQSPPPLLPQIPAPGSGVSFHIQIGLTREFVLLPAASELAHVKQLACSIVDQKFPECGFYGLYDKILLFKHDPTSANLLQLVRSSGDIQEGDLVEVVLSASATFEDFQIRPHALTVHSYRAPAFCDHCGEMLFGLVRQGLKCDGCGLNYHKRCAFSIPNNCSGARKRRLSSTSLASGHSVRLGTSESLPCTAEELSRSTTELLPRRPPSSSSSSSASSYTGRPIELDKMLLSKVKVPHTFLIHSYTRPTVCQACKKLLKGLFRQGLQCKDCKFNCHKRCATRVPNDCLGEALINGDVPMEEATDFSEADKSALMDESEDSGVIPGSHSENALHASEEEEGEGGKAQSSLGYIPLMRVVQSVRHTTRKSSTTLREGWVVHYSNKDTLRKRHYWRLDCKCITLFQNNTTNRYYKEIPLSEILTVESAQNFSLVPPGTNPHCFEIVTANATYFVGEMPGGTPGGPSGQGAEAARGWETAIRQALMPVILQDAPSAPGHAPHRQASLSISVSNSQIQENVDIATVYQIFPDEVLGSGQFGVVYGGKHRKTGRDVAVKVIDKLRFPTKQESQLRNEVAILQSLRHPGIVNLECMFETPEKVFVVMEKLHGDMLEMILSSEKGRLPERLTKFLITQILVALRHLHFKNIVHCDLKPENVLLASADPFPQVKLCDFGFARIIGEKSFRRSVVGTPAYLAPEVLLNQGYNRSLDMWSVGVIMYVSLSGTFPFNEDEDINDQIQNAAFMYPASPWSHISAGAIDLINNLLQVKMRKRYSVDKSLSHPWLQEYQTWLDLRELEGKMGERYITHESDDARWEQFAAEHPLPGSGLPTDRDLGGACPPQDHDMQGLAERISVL
Particulars: at 1 µM.

Assay [2] deals with T2, Serine/threonine-protein kinase D3 (Homo sapiens) (UniProt O94806).
T2 sequence (whole entry): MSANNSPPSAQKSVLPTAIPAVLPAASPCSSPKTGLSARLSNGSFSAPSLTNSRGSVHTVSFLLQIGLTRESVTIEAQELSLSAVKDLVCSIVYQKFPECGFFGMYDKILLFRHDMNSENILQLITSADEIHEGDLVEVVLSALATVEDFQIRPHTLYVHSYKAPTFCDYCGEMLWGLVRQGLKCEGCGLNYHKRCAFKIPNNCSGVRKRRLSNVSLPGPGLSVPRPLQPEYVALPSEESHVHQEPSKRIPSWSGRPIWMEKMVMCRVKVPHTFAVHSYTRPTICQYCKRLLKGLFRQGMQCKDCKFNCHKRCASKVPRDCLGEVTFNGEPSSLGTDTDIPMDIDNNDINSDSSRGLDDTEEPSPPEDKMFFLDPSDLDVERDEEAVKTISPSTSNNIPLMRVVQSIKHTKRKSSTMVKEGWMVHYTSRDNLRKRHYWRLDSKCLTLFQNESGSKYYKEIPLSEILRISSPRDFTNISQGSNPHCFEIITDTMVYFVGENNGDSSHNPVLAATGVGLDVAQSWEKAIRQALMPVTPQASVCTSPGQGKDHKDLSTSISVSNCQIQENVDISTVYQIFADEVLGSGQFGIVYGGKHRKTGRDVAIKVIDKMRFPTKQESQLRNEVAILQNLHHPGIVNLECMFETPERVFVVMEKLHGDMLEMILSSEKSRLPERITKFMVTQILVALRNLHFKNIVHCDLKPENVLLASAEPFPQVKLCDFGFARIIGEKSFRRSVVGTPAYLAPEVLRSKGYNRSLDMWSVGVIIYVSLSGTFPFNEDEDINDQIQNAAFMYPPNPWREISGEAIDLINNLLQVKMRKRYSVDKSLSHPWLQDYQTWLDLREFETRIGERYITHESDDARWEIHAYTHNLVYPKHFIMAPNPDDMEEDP
The settings on record: at 0.1 µM.

Assay [3] addresses T2, Serine/threonine-protein kinase D3 (Homo sapiens). Particulars: at 1 µM.
Assay [4] addresses T3, cGMP-dependent protein kinase 1 (Homo sapiens) (UniProt Q13976).
T3 sequence (whole entry): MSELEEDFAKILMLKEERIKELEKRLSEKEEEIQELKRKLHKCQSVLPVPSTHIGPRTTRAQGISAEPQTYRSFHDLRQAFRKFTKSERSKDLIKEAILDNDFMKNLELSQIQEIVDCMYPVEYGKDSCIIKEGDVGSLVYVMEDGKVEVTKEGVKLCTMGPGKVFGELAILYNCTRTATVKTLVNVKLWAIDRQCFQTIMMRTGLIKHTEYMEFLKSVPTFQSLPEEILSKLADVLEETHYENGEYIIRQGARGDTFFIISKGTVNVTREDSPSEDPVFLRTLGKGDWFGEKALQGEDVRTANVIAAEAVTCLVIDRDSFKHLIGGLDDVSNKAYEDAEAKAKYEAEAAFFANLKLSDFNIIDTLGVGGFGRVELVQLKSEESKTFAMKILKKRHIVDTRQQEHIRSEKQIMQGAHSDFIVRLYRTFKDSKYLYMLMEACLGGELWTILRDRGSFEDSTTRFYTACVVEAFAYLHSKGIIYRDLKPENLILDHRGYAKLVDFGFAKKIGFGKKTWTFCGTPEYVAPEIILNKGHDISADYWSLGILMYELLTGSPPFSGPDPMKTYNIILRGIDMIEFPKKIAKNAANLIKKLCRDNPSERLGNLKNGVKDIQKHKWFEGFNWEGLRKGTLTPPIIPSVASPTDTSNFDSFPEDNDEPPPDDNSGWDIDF
The settings on record: at 0.1 µM.

Assay [5] deals with T3, cGMP-dependent protein kinase 1 (Homo sapiens). The settings on record: at 1 µM.
In assay [6] the target is T4, cGMP-dependent protein kinase 2 (Homo sapiens) (UniProt Q13237).
T4 sequence (whole entry): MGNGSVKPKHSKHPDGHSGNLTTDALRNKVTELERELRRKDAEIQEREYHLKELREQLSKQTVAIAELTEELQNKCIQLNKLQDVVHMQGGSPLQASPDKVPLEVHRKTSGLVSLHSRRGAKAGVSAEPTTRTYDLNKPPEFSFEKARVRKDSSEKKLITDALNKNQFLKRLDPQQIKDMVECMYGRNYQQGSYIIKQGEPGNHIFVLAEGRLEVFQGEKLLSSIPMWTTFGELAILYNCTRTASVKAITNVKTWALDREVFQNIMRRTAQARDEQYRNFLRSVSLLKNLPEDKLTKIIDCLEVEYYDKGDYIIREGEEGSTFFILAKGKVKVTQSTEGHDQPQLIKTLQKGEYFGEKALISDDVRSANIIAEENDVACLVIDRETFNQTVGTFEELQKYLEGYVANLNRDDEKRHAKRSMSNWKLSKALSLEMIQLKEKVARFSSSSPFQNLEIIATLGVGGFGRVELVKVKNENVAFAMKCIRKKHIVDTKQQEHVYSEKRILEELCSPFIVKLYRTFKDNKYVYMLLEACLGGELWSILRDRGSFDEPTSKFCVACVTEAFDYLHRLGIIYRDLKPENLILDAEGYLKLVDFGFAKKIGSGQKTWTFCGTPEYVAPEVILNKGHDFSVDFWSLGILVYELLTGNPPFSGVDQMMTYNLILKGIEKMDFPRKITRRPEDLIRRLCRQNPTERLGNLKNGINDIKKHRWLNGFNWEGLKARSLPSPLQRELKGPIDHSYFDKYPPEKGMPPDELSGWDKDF
The settings on record: at 0.1 µM.

The target of assay [7] is T4, cGMP-dependent protein kinase 2 (Homo sapiens). The settings on record: at 1 µM.
The target of assay [8] is T5, cAMP-dependent protein kinase catalytic subunit PRKX (Homo sapiens) (UniProt P51817).
T5 sequence (whole entry): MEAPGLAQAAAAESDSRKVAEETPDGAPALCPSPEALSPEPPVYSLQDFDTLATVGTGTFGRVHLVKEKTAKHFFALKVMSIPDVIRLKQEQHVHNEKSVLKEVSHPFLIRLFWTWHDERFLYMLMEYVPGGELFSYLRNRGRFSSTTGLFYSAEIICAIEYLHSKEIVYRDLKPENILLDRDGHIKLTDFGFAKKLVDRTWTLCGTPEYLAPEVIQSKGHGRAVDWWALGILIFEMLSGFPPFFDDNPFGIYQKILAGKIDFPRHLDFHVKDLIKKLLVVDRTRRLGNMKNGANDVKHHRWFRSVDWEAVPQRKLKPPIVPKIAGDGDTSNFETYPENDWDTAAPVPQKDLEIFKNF
The settings on record: at 0.1 µM.

The target of assay [9] is T5, cAMP-dependent protein kinase catalytic subunit PRKX (Homo sapiens). The settings on record: at 1 µM.
Assay [10] addresses Rho-associated protein kinase 1 (Homo sapiens) (UniProt Q13464). The settings on record: at 0.1 µM.
The target is the same in assay [11]. The settings on record: at 1 µM.
The target of assay [12] is Rho-associated protein kinase 2 (Homo sapiens) (UniProt O75116). The settings on record: at 0.1 µM.
For assay [13] the target is unchanged. Particulars: at 1 µM.
The target of assay [14] is Ribosomal protein S6 kinase alpha-1 (Homo sapiens) (UniProt Q15418). The settings on record: at 0.1 µM.
For assay [15] the target is unchanged. Particulars: at 1 µM.
For assay [16], the target named is Ribosomal protein S6 kinase alpha-3 (Homo sapiens) (UniProt P51812). Particulars: at 0.1 µM.
Assay [17] shares this target. The settings on record: at 1 µM.
Assay [18] deals with Ribosomal protein S6 kinase alpha-2 (Homo sapiens) (UniProt Q15349). The settings on record: at 0.1 µM.
Assay [19] shares this target. The settings on record: at 1 µM.
The target in assay [20] is Ribosomal protein S6 kinase alpha-6 (Homo sapiens) (UniProt Q9UK32). The settings on record: at 0.1 µM.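 Note: reported value is the mean inhibition of RSK4, from the GSK PKIS kinase inhibitor screen.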

The structures appear in SMILES notation.

Sequence of Rho-associated protein kinase 2 (Homo sapiens) (O75116 whole entry, looked up): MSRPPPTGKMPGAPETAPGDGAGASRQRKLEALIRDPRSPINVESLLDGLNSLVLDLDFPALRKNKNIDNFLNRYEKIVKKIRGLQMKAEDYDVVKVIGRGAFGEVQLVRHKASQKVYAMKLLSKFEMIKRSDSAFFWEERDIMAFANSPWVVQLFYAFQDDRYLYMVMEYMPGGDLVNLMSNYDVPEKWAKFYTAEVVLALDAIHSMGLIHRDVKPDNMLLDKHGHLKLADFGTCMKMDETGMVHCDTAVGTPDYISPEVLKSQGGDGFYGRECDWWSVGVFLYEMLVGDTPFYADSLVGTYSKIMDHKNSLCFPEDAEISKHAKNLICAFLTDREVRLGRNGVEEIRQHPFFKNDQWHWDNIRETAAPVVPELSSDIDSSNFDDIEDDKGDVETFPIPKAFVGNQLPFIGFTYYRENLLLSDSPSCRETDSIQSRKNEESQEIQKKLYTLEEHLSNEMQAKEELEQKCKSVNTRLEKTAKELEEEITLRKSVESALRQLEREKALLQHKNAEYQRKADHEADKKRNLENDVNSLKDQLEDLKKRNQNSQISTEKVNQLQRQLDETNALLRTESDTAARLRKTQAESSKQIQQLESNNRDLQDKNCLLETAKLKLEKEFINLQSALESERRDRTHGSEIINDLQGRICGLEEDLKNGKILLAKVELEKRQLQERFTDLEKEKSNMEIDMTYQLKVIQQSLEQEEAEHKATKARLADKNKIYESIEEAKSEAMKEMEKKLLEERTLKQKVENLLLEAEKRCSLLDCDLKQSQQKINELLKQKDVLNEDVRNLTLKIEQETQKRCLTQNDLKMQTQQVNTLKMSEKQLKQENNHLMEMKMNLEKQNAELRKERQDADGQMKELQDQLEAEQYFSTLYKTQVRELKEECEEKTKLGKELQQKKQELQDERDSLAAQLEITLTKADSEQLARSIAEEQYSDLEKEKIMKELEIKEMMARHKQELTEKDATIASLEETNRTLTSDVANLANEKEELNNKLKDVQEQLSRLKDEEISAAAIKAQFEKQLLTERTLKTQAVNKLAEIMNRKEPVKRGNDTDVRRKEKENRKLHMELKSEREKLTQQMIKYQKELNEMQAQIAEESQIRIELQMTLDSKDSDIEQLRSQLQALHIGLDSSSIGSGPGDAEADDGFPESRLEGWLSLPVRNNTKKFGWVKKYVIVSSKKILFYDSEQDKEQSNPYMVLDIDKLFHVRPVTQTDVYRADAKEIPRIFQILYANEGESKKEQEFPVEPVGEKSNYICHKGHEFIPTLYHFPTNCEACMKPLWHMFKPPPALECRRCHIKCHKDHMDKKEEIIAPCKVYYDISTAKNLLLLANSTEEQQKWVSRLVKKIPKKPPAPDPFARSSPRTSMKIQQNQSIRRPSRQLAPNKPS
Sequence of Rho-associated protein kinase 1 (Homo sapiens) (Q13464 2-1354 limits assumed): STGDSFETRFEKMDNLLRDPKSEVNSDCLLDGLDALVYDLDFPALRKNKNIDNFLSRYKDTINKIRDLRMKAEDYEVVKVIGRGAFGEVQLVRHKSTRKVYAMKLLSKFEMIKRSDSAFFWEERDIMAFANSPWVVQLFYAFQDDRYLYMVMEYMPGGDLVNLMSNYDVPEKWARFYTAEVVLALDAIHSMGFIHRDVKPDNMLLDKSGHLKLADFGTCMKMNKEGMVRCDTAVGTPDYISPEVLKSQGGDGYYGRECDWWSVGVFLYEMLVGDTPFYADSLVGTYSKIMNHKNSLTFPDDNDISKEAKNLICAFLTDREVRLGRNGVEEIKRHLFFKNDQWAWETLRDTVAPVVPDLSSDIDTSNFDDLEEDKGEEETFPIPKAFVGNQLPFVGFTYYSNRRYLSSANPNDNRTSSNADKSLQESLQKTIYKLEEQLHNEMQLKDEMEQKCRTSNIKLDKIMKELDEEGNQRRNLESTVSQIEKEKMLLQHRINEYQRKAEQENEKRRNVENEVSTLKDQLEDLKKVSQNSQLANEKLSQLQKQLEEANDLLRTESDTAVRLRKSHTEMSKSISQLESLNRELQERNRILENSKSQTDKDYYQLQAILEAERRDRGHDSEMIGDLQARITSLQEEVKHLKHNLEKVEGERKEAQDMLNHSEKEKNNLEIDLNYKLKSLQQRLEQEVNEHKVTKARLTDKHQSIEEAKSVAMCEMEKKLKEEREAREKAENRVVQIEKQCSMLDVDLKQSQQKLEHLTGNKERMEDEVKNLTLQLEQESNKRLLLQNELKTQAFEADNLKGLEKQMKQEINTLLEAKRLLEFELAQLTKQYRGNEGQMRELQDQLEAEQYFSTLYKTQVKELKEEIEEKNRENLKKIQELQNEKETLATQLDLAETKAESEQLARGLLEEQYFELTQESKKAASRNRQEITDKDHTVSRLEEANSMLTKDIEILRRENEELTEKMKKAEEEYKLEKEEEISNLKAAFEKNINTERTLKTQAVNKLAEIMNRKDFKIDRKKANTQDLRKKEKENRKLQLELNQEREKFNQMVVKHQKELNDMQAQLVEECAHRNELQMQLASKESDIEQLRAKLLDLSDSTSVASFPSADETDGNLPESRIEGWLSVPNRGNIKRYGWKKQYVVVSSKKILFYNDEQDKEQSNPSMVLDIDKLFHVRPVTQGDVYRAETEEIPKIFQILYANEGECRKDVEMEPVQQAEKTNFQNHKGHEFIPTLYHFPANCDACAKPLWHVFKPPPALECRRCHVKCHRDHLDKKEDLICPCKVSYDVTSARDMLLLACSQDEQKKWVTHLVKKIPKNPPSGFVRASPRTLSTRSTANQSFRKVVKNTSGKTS
Sequence of Ribosomal protein S6 kinase alpha-6 (Homo sapiens) (Q9UK32 whole entry): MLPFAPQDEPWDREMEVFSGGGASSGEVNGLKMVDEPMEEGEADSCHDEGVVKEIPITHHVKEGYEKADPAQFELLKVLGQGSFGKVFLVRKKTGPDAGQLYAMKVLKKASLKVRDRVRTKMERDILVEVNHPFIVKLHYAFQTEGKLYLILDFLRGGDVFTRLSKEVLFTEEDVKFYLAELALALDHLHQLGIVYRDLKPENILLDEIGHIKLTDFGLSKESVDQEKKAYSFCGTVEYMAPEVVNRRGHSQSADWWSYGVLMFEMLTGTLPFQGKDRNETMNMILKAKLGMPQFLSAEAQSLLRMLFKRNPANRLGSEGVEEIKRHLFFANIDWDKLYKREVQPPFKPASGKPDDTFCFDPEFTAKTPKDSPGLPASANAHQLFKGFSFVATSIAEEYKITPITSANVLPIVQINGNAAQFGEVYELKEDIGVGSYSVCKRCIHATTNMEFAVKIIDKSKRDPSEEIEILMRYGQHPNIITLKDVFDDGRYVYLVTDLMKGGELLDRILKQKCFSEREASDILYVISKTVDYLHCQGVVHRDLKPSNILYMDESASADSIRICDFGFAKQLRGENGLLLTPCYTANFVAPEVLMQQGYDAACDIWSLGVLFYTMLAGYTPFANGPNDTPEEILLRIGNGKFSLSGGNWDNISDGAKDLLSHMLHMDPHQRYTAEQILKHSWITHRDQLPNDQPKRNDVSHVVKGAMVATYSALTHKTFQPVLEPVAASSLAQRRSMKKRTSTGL
Sequence of Ribosomal protein S6 kinase alpha-2 (Homo sapiens) (Q15349 whole entry): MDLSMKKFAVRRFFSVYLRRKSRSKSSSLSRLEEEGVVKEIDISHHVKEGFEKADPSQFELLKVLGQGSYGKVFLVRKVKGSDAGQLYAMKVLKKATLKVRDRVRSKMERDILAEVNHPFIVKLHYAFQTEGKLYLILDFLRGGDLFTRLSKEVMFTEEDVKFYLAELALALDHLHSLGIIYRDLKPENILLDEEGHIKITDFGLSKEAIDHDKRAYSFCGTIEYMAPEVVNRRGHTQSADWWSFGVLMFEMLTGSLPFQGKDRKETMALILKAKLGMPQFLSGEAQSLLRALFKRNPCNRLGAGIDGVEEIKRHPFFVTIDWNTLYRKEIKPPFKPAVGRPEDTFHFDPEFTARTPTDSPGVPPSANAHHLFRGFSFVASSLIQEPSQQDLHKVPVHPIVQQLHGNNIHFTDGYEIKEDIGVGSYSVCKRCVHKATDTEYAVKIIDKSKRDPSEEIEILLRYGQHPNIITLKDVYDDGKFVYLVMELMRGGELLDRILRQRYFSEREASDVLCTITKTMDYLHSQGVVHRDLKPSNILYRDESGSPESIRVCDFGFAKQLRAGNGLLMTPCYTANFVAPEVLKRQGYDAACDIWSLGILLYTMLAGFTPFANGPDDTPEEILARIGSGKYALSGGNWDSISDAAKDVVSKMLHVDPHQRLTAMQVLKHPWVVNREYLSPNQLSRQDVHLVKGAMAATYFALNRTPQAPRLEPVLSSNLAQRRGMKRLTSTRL
Sequence of Ribosomal protein S6 kinase alpha-1 (Homo sapiens) (Q15418 whole entry): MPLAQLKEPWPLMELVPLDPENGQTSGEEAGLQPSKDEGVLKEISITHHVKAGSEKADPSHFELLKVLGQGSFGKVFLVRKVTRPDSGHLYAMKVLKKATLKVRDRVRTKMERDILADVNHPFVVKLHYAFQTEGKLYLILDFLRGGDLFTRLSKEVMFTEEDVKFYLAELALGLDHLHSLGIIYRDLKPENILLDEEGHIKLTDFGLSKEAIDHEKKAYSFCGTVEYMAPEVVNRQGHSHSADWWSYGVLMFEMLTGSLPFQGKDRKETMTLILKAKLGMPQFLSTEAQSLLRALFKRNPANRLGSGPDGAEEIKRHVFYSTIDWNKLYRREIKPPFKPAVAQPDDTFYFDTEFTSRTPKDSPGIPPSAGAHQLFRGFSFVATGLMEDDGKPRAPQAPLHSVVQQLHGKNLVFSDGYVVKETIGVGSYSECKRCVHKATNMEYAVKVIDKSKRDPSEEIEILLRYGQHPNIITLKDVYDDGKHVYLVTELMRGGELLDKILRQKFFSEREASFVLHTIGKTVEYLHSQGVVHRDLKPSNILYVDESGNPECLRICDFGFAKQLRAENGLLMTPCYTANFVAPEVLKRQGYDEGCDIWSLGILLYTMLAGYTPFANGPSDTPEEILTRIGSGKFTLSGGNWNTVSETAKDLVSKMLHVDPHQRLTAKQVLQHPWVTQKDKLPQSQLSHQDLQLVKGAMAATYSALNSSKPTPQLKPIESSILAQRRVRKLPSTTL

For `Cc1cc(O)cc(C)c1/C=C/c1cncc(C(=O)OC(C)(C)C)c1`, the inhibition was 1.78% in assay [1]; 2.12% in [2]; 2.64% in [3]; 3.26% in assay [4]; 3.58% in assay [5]; 1.21% in [6]. Moreover, the inhibition in [7] is 2.65%; in assay [8], 3.57%; in assay [9], 6.36%; in assay [10], 2.92%; in [11], 2.78%; in assay [12], 4.67%. Besides, the inhibition in assay [13] came to 3.55%; in [14], 0.74%; in [15], 1.77%; in assay [16], 1.52%; in assay [17], 1.88%; in assay [18], 1.57%. Also, the figures for the inhibition in assay [19] and in [20] were 1.41% and 0.33%, respectively.
Regarding `COC(=O)Nc1nc2cc(Oc3ccc(NC(=O)Nc4ccccc4)cc3)ccc2[nH]1`, the inhibition in assay [1] turned out to be 2.45%; in assay [2], 2.48%; in [3] it was 2.79%; in assay [4] it was 0.72%; in assay [5], 2.97%; in [6], 1.5%. Moreover, the inhibition came to 1.55% in assay [7]; 2.09% in [8]; 3.93% in [9]; 2.24% in assay [10]; 6.47% in assay [11]; 8.68% in assay [12]. Also, the inhibition in assay [13] is 17.2%; in [14], 1.66%; in [15] it was 4.06%; in assay [16], 2.3%; in assay [17], 3.56%; in [18] it was 1.67%. For the same molecule, the inhibition in assay [19] is 1.89%; in assay [20], 1.27%.
For the molecule `CC1(C)CC(n2cnc(-c3ccc(F)cc3)c2-c2ccnc(N)n2)CC(C)(C)N1`, the inhibition in assay [1] was determined as 3.58%; in [2] it was 1.4%; in assay [3] it was 3.8%; in [4], 0.62%; in [5], 2.53%; in [6], 1.24%. Also, the inhibition in assay [7] stood at 2.55%; in [8], 0.98%; in assay [9] it was 2.76%; in assay [10], 1.34%; in assay [11] it was 1.6%; in assay [12], 1.54%. For the same molecule, the inhibition in [13] is 1.8%; in [14], 1.07%; in assay [15], 1.93%; in assay [16], 1.45%; in assay [17] it was 2.77%; in assay [18], 1.16%. Moreover, the results for the inhibition in [19] and in [20] were 1.53% and 0.66%, respectively.
